From PubChem BioAssay AID1778 (Sanford-Burnham Center for Chemical Genomics, 2009)
Hit rate of the full screen: of about 290,000 compounds, about 260 (0.09%) were called active. Cut-off read from the data, not from the text of the source: active = inhibition above about 50%; inactive = the rest. For the sample, actives were picked, then their nearest neighbours and some compounds at random. Potency and affinity values are given separately.

Molecular target: Kappa-type opioid receptor (Homo sapiens) (UniProt P41145)
Sequence (P41145 whole entry, looked up): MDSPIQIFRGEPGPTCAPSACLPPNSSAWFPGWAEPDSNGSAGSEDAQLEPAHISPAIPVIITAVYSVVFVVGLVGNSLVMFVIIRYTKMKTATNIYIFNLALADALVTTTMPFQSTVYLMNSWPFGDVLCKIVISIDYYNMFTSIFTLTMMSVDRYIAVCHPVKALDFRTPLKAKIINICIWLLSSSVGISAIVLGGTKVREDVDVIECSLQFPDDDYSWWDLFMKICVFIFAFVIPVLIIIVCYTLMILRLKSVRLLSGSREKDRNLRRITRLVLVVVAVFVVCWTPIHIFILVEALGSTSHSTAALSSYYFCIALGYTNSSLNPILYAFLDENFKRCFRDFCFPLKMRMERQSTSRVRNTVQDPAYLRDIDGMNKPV
Assay: kappa opioid receptor blockers – cell-based, luminescence, uHTS (AID 1778)
Settings: KOR beta-arrestin recruitment, antagonist mode, hits give high values; at 10 µM unless noted

inhibition, inactive:
O=C(CCc1ccccc1)Nc1nnc(-c2ccc3c(c2)OCCO3)o1 11.2%
N=C1S/C(=C\c2ccco2)C(=O)N1c1ccc2c(c1)OCO2 -11.9% [at 20 µM]
COc1ccc(NC(=O)c2ccc(CN(c3cc(Cl)ccc3C)S(=O)(=O)c3ccccc3)cc2)cc1OC -2.5%
Cc1ccn2c(CNCCCn3cccn3)c(C(=O)N3CCCCCC3)nc2c1 13.8% [at 20 µM]
Cc1nc2scc(-c3ccccc3)c2c(=O)n1N -2.3%
c1cncc(-c2cn(C[C@H]3CC[C@@H]([C@@H]4CC[C@H](Cn5cc(-c6cccnc6)nn5)O4)O3)nn2)c1 -10.8% [at 20 µM]
COCCn1c(=N)c(S(=O)(=O)c2ccc(F)cc2)cc2c(=O)n3cccc(C)c3nc21 -2.3%
Cc1cccc(Nc2nc(N)c([N+](=O)[O-])c(N3CC(C)CC(C)C3)n2)c1 (configuration not stated) -15%
Cc1nc(SCC(=O)N2CCOCC2)c2c(C)c(C)sc2n1 -32.1%
CC1=NN(c2ccccc2)C(=O)/C1=C/N(C)C 3.4%
Cc1ccc2nc(N3C(=O)CNC3=S)sc2c1 45.5%
O=C(N/N=C(\c1ccccc1)c1cccnc1)c1ccc(O)cc1 28.3%
Cc1cccc(C)c1NC(=O)C1CCCN1S(=O)(=O)c1ccccc1 (configuration not stated) -40.1%
CCCC(=O)OCCNc1cc(SCCC(=O)OC)c2nonc2c1[N+](=O)[O-] -12.2%
CCn1c(SCC(=O)Nc2nc3c(s2)CCCC3)nc2c1c(=O)n(C)c(=O)n2C -6.8%
C[C@@H]1CCC[C@]2(O[C@H](CCO)C[C@H](O)[C@H]2O)O1 47.9%
O=C(Nc1ccc(N2CCOCC2)c([N+](=O)[O-])c1)c1ccco1 11.4%
O=C(NNC1=Nc2ccccc2SC1)c1ccccc1F 10.4%
C#CCOCCOCCOCCNc1nc(N2CCN(C(=O)[C@H](C)n3cc(CCCN=C(N)N)nn3)CC2)nc(N2CCN(C(=O)[C@H](CCCCN)n3cc(CCCC)nn3)CC2)n1 -17.1%
COc1ccc(S(=O)(=O)N2CCN(C(=O)COc3ccc(C)c(C)c3)CC2)cc1OC -25.1%

inhibition, active:
Cn1c(=O)n(CCN2CCOCC2)c(=O)c2c1nc1n2CCCN1c1ccccc1 51.1%
O=C1C(Cl)=C(Nc2ccc3cn[nH]c3c2)C(=O)c2ccccc21 76.4%
